# Reference: paper PMC4336329 (PLoS ONE, 2015)
# Among all 310,000 compounds or so, about 14,000 (4.5%) showed an effect of 50% or more. The effect is printed as a negative number. The entries come from a sample that favours strong results as a whole.
# Molecular target: human ether-à-go-go-related gene (hERG) potassium channel (human, UniProt Q12809)
# Test: primary screen, population patch clamp on CHO cells stably expressing hERG; higher = less effect of the substance
# 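Note: peak tail current of the secondary pulse compared with the same well before compound.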
# Sequence of human ether-à-go-go-related gene (hERG) potassium channel (Q12809 whole entry, looked up): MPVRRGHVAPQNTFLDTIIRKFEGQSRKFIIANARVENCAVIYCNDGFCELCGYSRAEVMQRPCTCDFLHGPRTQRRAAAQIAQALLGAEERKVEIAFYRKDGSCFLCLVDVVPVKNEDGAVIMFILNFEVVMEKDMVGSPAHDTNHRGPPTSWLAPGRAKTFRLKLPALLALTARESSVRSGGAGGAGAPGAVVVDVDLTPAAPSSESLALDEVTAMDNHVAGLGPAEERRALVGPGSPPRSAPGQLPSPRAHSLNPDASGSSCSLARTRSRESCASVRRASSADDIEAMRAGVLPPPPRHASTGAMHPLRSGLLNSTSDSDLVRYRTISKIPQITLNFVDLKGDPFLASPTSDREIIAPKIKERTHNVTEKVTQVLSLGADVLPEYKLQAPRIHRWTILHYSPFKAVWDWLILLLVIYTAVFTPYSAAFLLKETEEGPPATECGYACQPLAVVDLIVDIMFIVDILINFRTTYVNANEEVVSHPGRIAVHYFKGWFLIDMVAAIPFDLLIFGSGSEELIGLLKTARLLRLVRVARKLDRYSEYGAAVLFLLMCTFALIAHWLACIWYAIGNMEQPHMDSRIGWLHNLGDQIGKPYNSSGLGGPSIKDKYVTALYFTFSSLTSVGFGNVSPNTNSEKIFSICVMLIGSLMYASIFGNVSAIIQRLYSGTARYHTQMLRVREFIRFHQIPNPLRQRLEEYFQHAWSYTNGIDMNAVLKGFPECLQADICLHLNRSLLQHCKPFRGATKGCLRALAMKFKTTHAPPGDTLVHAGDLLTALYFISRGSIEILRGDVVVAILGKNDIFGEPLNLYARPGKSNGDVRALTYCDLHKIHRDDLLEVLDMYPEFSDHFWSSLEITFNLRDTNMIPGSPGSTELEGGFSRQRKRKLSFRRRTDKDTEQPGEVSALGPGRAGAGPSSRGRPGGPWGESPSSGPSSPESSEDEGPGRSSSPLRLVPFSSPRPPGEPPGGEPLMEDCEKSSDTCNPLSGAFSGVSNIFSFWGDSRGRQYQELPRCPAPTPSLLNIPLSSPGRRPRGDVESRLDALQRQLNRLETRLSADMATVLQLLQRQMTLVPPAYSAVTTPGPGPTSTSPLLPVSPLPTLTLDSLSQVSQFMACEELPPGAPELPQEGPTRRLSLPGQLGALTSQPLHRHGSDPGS
row,Structure (SMILES),"hERG current change (%, negative = inhibition) at 10uM"
1,O=C(NCc1ccco1)/C(=C\c1cccs1)NC(=O)c1cccs1,6.26%
2,CN1C(=O)N(C)C(=O)C(CCc2ccccn2)(CCc2ccccn2)C1=O,3.54%
3,COC(=O)c1ccc(N)cc1O,22%
4,O=C(NCCN1CCOCC1)C(=O)NCc1ccco1,19.5%
5,CCC(=O)N1CCc2cc(S(=O)(=O)CCC(=O)N3CCN(c4ccccc4)CC3)ccc21,3.15%
6,O=C(c1ccco1)c1cn(Cc2ccc(Cl)cc2)c2ccccc12,15.9%
7,O=C(C1CCN(S(=O)(=O)c2cccc3nsnc23)CC1)N1CCCCC1,2.03%
8,CCn1c(SCC(=O)Nc2cccc(C)n2)nnc1-c1ccco1,-50.9%
9,COc1ccc(NC(=O)C2CCN(C(=O)c3ccc(OC)cc3)CC2)cc1,-72.2%
10,CCCCOc1ccc(CN2CCN(CC)CC2)cc1,-14.2%
11,COc1ccccc1NC(=O)COC(=O)c1ccccc1C(=O)N1CCN(c2ccccc2)CC1,-42.3%
12,CCCCc1ccc(NC(=S)N2CCN(C(=O)c3ccco3)CC2)cc1,-75.3%
13,C=C(C)COc1ccc2c(C)c(CCC(=O)N3C[C@H]4C[C@@H](C3)c3cccc(=O)n3C4)c(=O)oc2c1,-60.4%
14,c1ccc(CNc2ncnc3sc4c(c23)CCC4)nc1,-19.8%
15,Cc1ccc(Cn2cc(C=O)c3ccccc32)cc1,1.48%
16,CC1CCCCC12NC(=O)N(Cn1nnc3ccccc3c1=O)C2=O (stereo not drawn),-17.2%
17,CCOc1ccc2nc(N(CCN(C)C)C(=O)/C=C/c3cccs3)sc2c1.Cl,4.24%
18,COC(=O)c1ccc(N2CCN(S(=O)(=O)c3ccc(Br)cc3)CC2)c([N+](=O)[O-])c1,10.6%
19,Cc1c(CC(=O)N2C[C@H]3C[C@@H](C2)c2cccc(=O)n2C3)c(=O)oc2cc3occ(C(C)(C)C)c3cc12,-73.4%
20,Cc1ccc(C(=O)NCCc2ccccc2)cc1,-1.2%
21,CC(C)CC(=O)N1CCN(C(=O)c2cccc(F)c2)CC1,0.0457%
22,CCOc1ccccc1C1CC(c2cccc(NS(C)(=O)=O)c2)=NN1C(=O)c1ccccc1 (stereo not drawn),-38.1%
23,COCCN(Cc1ccccc1)C(=S)Nc1ccc(OC(F)F)cc1,-69.8%
24,CC(=O)c1ccc(-n2c(C)c(C(C)=O)c3cc(O)ccc32)cc1,8.94%

row,Structure (SMILES),"hERG current change (%, negative = inhibition) at 10uM"
1,O=C(O)/C=C/c1cn(-c2ccccc2)nc1-c1ccc2c(c1)OCCO2,10.1%
2,O=C(NC1=NCCS1)c1cc2ccccc2o1,-23.8%
3,O=C(Nc1cc(-c2nc3ncccc3o2)ccc1Cl)c1ccc2c(c1)OCO2,10.2%
4,O=C(CNC(=O)c1ccc(Br)o1)NNC(=O)c1ccc(Br)cc1,-35.6%
5,CC(C)c1ccc(NC(=O)C2CSC3(C)CCC(=O)N23)cc1 (stereo not drawn),2.4%
6,Cc1c(NC(=O)c2cc3nc(-c4ccc(Br)cc4)cc(C(F)(F)F)n3n2)c(=O)n(-c2ccccc2)n1C,-33.9%
7,CN(C)Cc1c(O)ccc2occ(C(=O)c3ccc(F)cc3)c12,-69.6%
8,CC1(C)CC(=O)c2cc(OCC(=O)NCCCN3CCN(c4ccccc4F)CC3)ccc2O1,-47.4%
9,COc1ccc(-c2csc(-c3ccccc3)n2)c(OC)c1,29.1%
10,CN(CC(=O)Nc1ccc(SC(F)F)cc1)C1CCCCC1,-70%
11,COc1cc(OC)c(OC)cc1CNC(=O)c1ccc(S(=O)(=O)N2CC(C)OC(C)C2)cc1 (stereo not drawn),-11%
12,CC(Sc1ncn[nH]1)C(=O)Nc1ccc(Cl)cn1 (stereo not drawn),2.06%
13,NS(=O)(=O)c1ccc(CCNc2nc3c(-c4cccc(F)c4)nnn3c3ccccc23)cc1,21.5%
14,CCN(Cc1ccccc1)C(=O)CCc1nc(CN2CCN(C(=O)c3ccc([N+](=O)[O-])cc3)CC2)no1,-64.2%
15,O=C(O)CC1SC(=O)N(Cc2ccccc2)C1=O (stereo not drawn),21%
16,Cc1cc(C)nc(N(C#N)Cc2cccc3ccccc23)n1,3.61%
17,Cc1ccc(NC(=O)CN2CCN(Cc3ccccc3)CC2)cc1Cl,-46%
18,O=C(CN1CCN(C(=O)c2cccc(-n3cnnn3)c2)CC1)Nc1ccccc1Cl,-90.3%
19,COc1cccc(-c2nn(-c3ccccc3)cc2CN(C)Cc2ccno2)c1,3.65%
20,CCCCN(CC)C(=S)Nc1ccc2nc(N3CCN(C)CC3)cc(C)c2c1,-56.3%
21,O=C(Nc1ccc2c(c1)CCC2)C1CCN(c2c3c(nc4ncnn24)CCC3)CC1,-73.1%
22,COc1ccc(OCC(=O)N2CCN(C/C=C/c3ccccc3)CC2)cc1,-58.8%
23,COc1ccc(-c2nc3ccccc3c(=O)n2N)cc1,-13.7%
24,Cc1ccc(-c2nnc(N3CCN(C(=O)CN4C(=O)c5ccccc5C4=O)CC3)c3ccccc23)cc1,6.37%

row,Structure (SMILES),"hERG current change (%, negative = inhibition) at 10uM"
1,COc1ccc(C(CNC(=O)c2cc(S(=O)(=O)NCc3ccccc3)ccc2C)N2CCOCC2)cc1 (stereo not drawn),-19%
2,CC(=O)c1cccc(NC(=O)c2ccc(Br)o2)c1,-1.49%
3,CC(CN(C)Cc1ccccc1)OC(=O)c1ccc2c(c1)OCCO2.Cl (stereo not drawn),5.15%
4,O=C(NNC(=O)c1ccccc1F)c1ccc(-n2cncn2)c([N+](=O)[O-])c1,7.74%
5,Cc1ccc(S(=O)(=O)Cc2cc(F)c([N+](=O)[O-])cc2[N+](=O)[O-])cc1,-14.3%
6,CCOC(=O)N1CCN(c2ccc(C(C)=O)cc2F)CC1,5.68%
7,Cn1c(=O)cc(OCC(=O)NCCCN2CCN(c3ccccc3F)CC2)c2ccccc21,-45.4%
8,Cc1cc(C(=O)N/N=C/c2cc(Br)c(Br)o2)n[nH]1,16%
9,COc1ccc(CNC(=O)CCn2c(=O)c3cccn3c3ccc(F)cc32)cc1,-7.82%
10,CCN1CCN(C(=O)CCNC(=O)Cn2ccc3ccccc3c2=O)CC1,13.9%
11,CCc1nnc(NC(=O)c2sc3nc4cc(C)ccc4cc3c2N)s1,13%
12,CC1CCCC(NC(=O)COC(=O)CN2C(=O)C3CCCCC3C2=O)C1C (stereo not drawn),10.3%
13,O=C(COc1cccc2cccnc12)Nc1ccccc1N1CCOCC1,-37.7%
14,COc1ccc(NC(=O)C2CCN(C(=O)c3ccco3)CC2)c(OC)c1,22.3%
15,Cc1ccc(OCCCCCCN2CCNCC2)cc1.O=C(O)C(=O)O,-11.6%
16,COC(=O)c1ccc(C(=O)N2CCCC(CNC(=O)c3ccc(F)cc3)C2)cc1 (stereo not drawn),-5.82%
17,CC(C)(C)c1ccccc1OCC(=O)NCCC(=O)O,-7.3%
18,COc1ccc(CN(C)C(=O)CNC(=O)CNC(=O)c2ccc(Cl)cc2Cl)cc1F,-43.5%
19,CC(=O)Nc1ccc(NC(=O)CSc2ncnc3sc(C)c(C)c23)cc1,8.58%
20,CCCn1[nH]cc(SC)c(=O)c1=O,-5.83%
21,COc1cc2c(cc1OC)CN(S(=O)(=O)c1cccc(F)c1)CC2,18.6%
22,CCOC(=O)c1c(C)[nH]c(C(=O)COC(=O)/C=C/c2ccc(O)c(OC)c2)c1C,2.87%
23,CN(Cc1ccccc1)C(=O)c1[nH]cnc1C(=O)NCC(=O)OC(C)(C)C,10.4%
24,O=CN1CCN(C(=O)CN2C(=O)c3ccccc3C2=O)CC1,10.5%

row,Structure (SMILES),"hERG current change (%, negative = inhibition) at 10uM"
1,CCOC(=O)c1c(NC(C)=O)sc2c(OC(C)=O)cccc12,8.8%
2,N=c1c(S(=O)(=O)c2ccc(Br)cc2)cc2c(=O)n3ccccc3nc2n1C1CCCC1,9.15%
3,Cc1ccccc1Cn1c(=N)n(CC(O)c2ccco2)c2ccccc21.Cl (stereo not drawn),-59.8%
4,COc1ccc(NC(=O)c2ccc3ncsc3c2)c2ccccc12,4.56%
5,NC(=O)C1CCN(C(=O)CSc2nc3ccccc3[nH]2)CC1,4.06%
6,O=C(CCNC(=O)C1CCN(S(=O)(=O)c2ccc(F)cc2)CC1)NCc1ccccc1,2.4%
7,O=C(NCCc1ccccc1)c1ccc(Cl)c([N+](=O)[O-])c1,-27.2%
8,COc1cc(NC(=O)CN2CCN(S(=O)(=O)/C=C/c3ccccc3)CC2)cc(OC)c1OC,-14.8%
9,CCN(CC(=O)Nc1ccc2c(c1)OCCO2)C(=O)CC(NC(C)=O)c1ccccc1 (stereo not drawn),18.7%
10,O=C(CCN1C(=O)[C@@H]2Cc3ccccc3CN2C1=O)NCc1ccc(Cl)cc1,-64.2%
11,CN1CCN(C(=O)c2ccc3nc(-c4ccccc4)c(-c4ccccc4)nc3c2)CC1,6.03%
12,CCCc1cc(=O)oc2cc(C)cc(OCC(=O)NCCCn3ccnc3)c12,-76.4%
13,COc1cc(Cl)c(C)cc1NC(=O)c1cc(S(=O)(=O)N(C)C)ccc1N1CCCC1,-51.8%
14,O=C(CN1CCN(c2ccccc2)CC1)Nc1cccc([N+](=O)[O-])c1,2.69%
15,CC(C)=C(NC(=O)c1ccco1)C(=O)NCCc1nc2ccccc2[nH]1,1.12%
16,COc1ccc(NC(=O)CS(=O)CC(=O)NCC2OCCc3ccccc32)cc1 (stereo not drawn),16.2%
17,C=CCNc1nc(C2(C)CC3(CC(C)OC3=O)C(=O)O2)cs1 (stereo not drawn),-4.86%
18,COc1ccc(-c2noc(N3CCC(C(=O)NCc4ccc(F)cc4)CC3)n2)cc1,-20.4%
19,CCc1ccc(CN2CCCC(CNC(=O)c3cccc(OC)c3OC)C2)cc1 (stereo not drawn),-54.1%
20,COc1ccc(C(=O)Nc2cccc(/C=C(\CCC(=O)O)c3nc4ccccc4s3)c2)cc1,8.59%
21,O=C(NC1CCN(CCc2c[nH]c3ccccc23)CC1)c1ccccc1,-71.7%
